Hit rate of the full screen: of about 310,000 compounds, about 410 (0.13%) were called active. Another 2% or so got no clear call; they are omitted. The rule behind the calls is not given here. These entries were drawn from the full list. Entries with a potency or affinity are not part of this list.
Test: inhibition of RSV-induced cytopathic effect – HEp-2 cells, primary 10 µM value included (AID 2391)
Conditions: at 10 µM, hits give high values

CPE inhibition, inactive:
Nc1nc(SCCN2C(=O)c3ccccc3C2=O)n[nH]1 -0.57%
CCOC(=O)C1(Cc2ccccc2)CCN(Cc2cccn2-c2nccs2)CC1 3.06%
CCOC(=O)C1(Cc2cccc(OC)c2)CCN(Cc2cccn2-c2ccccn2)CC1 0.49%
O=C(O)CN=C(NS(=O)(=O)c1ccc(Cl)cc1)c1ccc(F)cc1 0.86%
O=C(CSc1nc2ccccc2c(=O)n1Cc1ccco1)NCc1ccco1 0.72%
CCOC(=O)CSc1nc2ccccc2c(=O)n1Cc1ccco1 0.79%
Cc1[nH]n(-c2ccccc2)c(=O)c1Sc1ccc(Cl)cc1 2.83%
Cc1ccc(OCCn2cnc3cc([N+](=O)[O-])ccc3c2=O)cc1 5.29%
COc1ccc(N(CC(=O)NC2CCCCC2)C(=O)c2ccc(C)s2)cc1OC 5.93%
COc1ccc(N(CC(=O)NC2CCCC2)C(=O)c2ccc(C)s2)c(OC)c1 41%
CC(=O)c1ccc(OCCCC(=O)NNC(=O)c2ccccn2)cc1 1.08%
Cn1c(=O)c2ccccc2n(CC(=O)N2CCCc3ccccc32)c1=O 12.6%
COc1cc(C2NC(=O)NC(C)=C2C(=O)OCc2ccc(C)cc2)cc(OC)c1OC (stereo not given) 1.37%
CN(CC(=O)Nc1ccc(Cl)c(Cl)c1)C(=O)CNC(=O)C1CCCCC1 -0.65%
O=C(Cn1cnc2ccccc21)N/N=C/c1ccccc1 1.41%
CCOC(=O)c1c(-c2cccc(C)c2)csc1NC(=O)C1CC=CCC1C(=O)O (stereo not given) 1.3%
COC(=O)c1c(-c2ccccc2)noc1C 3.69%
CCOC(=O)c1c(-c2ccccc2)csc1NC(=O)c1cc(-c2ccccc2OC)on1 3.07%
COC(=O)c1c(-c2ccc(C)cc2)csc1NC(=O)c1c(-c2ccccc2)noc1C 45.8%
O=C(COc1ccc(S(=O)(=O)N2CCOCC2)cc1)NC1CC1 0.7%
CCO/N=C1\C(=O)N(c2ccccc2)c2ccccc21 10.6%
CN1CCN(c2ccc(Nc3ccnc4cc(Cl)ccc34)cc2)CC1 0.21%
Cc1ccc2[nH]ccc(=O)c2c1 4.4%
CNc1oc(-c2cccc3ccccc23)nc1C#N 22.2%
CCNc1oc(-c2cccc3ccccc23)nc1C#N 31%
O=C(NC1CCCCC1)c1cc(S(=O)(=O)N2CCOCC2)c(Cl)cc1Cl -0.26%
CC1CCN(C(=O)CCc2nnc3ccc(NCCCN4CCCC4=O)nn23)CC1 2.33%
COC(=O)c1ccc(COC(=O)CNC(=O)c2ccc(-c3ccccc3)cc2)cc1 3.63%
COc1ccc2oc(C(=O)NCCC(C)C)c(C)c2c1 3.36%
Cc1nc2ccccc2nc(C)c1=NOCc1ccc(C#N)cc1 3.19%
Cc1nc2ccccc2nc(C)c1=NOCc1cccc(Cl)c1 3.77%
CCNC(=O)CC1C(=O)N(c2ccc(F)cc2)C(=S)N1CCc1ccncc1 (stereo not given) -1.58%
CCOC(=O)c1sc(NS(=O)(=O)c2ccc(F)cc2)nc1C -0.12%
O=S(=O)(NC1CCN(Cc2ccccc2)CC1)c1ccc2ccccc2c1 -0.58%
CCOc1cc(C(=S)N2CCCC2)ccc1O 0.51%
COC(=O)N/N=C/c1ccc(-c2cc(Cl)ccc2Cl)o1 -0.35%
COC(=O)N/N=C/c1ccc(-c2cc(Cl)cc(Cl)c2)o1 42.2%
Cc1ccc(C(=O)N2CCN3C(=O)c4ccccc4C23c2ccccc2)cc1 (stereo not given) 3.84%
O=C(c1ccc(F)cc1)N1CCN2C(=O)c3ccccc3C12c1ccc(Cl)cc1 (stereo not given) 73.1%
Cc1nc2ccccc2nc1OCc1ccc([N+](=O)[O-])cc1 1.85%
Nc1ccc(C(=O)Nc2ccco2)cc1 0.93%
Nc1c(-c2cccs2)cnc2c(-c3ccc(F)cc3)cnn12 10.8%
CCCn1c(SCC(=O)Nc2cc(C)on2)nc2c1c(=O)n(C)c(=O)n2C -0.53%
COc1ccc(S(=O)(=O)N2CCCCC2)cc1NC(=O)C1CC1 -0.43%
O=C(COC(=O)c1cnccn1)c1ccc(C2CCCCC2)cc1 1.84%
Cc1cc(NC(=O)C(C)SCC(=O)OCC(=O)N(C)c2ccccc2)no1 (stereo not given) 0.41%
Cc1cccc(N(Cc2ccccc2)C(=O)CSC(C)C(=O)Nc2cc(C)on2)c1 (stereo not given) 15.8%
CNC(=S)SCCOc1ccccc1 1.7%
COc1ccc(-n2nc(C(=O)NCC(=O)N3CCCC(C)C3)c3ccccc3c2=O)cc1 (stereo not given) 2.49%
COc1ccc2cc3cc(C(=O)NC4CC4)sc3nc2c1 6.36%
CCC(C)NC(=O)c1cc2cc3ccc(OC)cc3nc2o1 (stereo not given) 4.45%
CCc1ccccc1NC(=O)NNC(=O)CCc1ccc(OC)cc1 1.38%
COc1cccc(CNCc2cc(OC)cc(OC)c2)c1 -0.77%
C(=N\Nc1nc(Nc2ccccc2)nc(N2CCOCC2)n1)/c1c[nH]c2ccccc12 38.2%
CN(C)c1nc(N/N=C/c2c[nH]c3ccccc23)nc(N2CCOCC2)n1 5.13%
Cc1ccc(S(=O)(=O)NC2CCSC2=O)cc1C (stereo not given) 0%
Cc1sc(NC(=O)c2ccco2)c(C(c2ccncc2)N2CCOCC2)c1C (stereo not given) 6.19%
COc1cccc(C(c2c(NC(=O)c3ccco3)sc(C)c2C)N2CCOCC2)c1 (stereo not given) 0.09%
COC(=O)c1ccccc1S(=O)(=O)N1CCC(C(=O)OC(C)C(=O)NC(N)=O)CC1 (stereo not given) 1.21%
CCOc1ccc(OCCNC(=O)c2oc3ccccc3c2COC)cc1 2.63%
O=C1CCCCC1C(=O)c1cn(-c2ccc(Cl)c(Cl)c2)nn1 (stereo not given) 1.71%
N#Cc1c(N2CCCCC2)nc(N)c2c(N)nc3c(c12)CC(c1ccccc1)O3 (stereo not given) 18.6%
CN1CCN(C(=O)c2cc3nc(-c4ccccc4)cc(-c4ccccc4)n3n2)CC1 -2.59%
O=C(c1cc2nc(-c3ccccc3)cc(-c3ccccc3)n2n1)N1CCCC1 -1.34%
CC1CCN(C(=O)c2cc3nc(-c4ccccc4)cc(-c4ccccc4)n3n2)CC1 -0.54%
O=C(O)c1cc2nc(-c3ccccc3)cc(-c3ccccc3)n2n1 0.05%
COc1cc(C2C(C#N)=C(N)Oc3c2oc(CO)cc3=O)ccc1OC(C)C (stereo not given) 0.67%
Cc1c(C)c2c(OCC(=O)NCc3ccccn3)cc3c(c2oc1=O)CCC(C)(C)O3 -0.55%
Cn1c(C(O)c2ccccc2)nc(Cl)c1Cl (stereo not given) 2.93%
COc1ccc(-n2c(=O)c3ccccc3n(CC(=O)NC3CCCC3)c2=O)cc1 0.83%
C#CCOCCOCCOCCNc1nc(N2CCOCC2)nc(N2CCN(C(=O)CCCCCCCCCCNC(=O)[C@@H]([C@H](C)O)n3cc(C)nn3)CC2)n1 2.9%
C#CCOCCOCCOCCNc1nc(N2CCN(C(=O)CCCCCCCCCCNC(=O)[C@H](CCCCN)n3cc(C)nn3)CC2)nc(N2CCN(C(=O)CCCCCCCCCCNC(=O)[C@@H]([C@H](C)O)n3cc(C)nn3)CC2)n1 8.35%
CCOc1ccc(C(C)=O)cc1Cn1c(=O)oc2ccccc21 9.32%
Cc1ccc(Cn2nnc3c(=O)[nH]c(C4CCN(S(=O)(=O)c5ccc(F)cc5)CC4)nc32)cc1 13.9%
O=c1[nH]c(C2CCN(S(=O)(=O)c3ccc4c(c3)OCCO4)CC2)nc2c1nnn2Cc1cccc(F)c1 67.8%
O=c1[nH]c(C2CCN(S(=O)(=O)c3ccc4c(c3)OCCO4)CC2)nc2c1nnn2Cc1ccc(F)cc1 63.7%
O=c1[nH]c(C2CCN(S(=O)(=O)c3ccccc3)CC2)nc2c1nnn2Cc1ccccc1 19.1%
O=c1[nH]c(C2CCN(S(=O)(=O)c3ccc(F)cc3)CC2)nc2c1nnn2Cc1ccc2c(c1)OCCO2 64.8%
Cc1ccc(Cn2nnc3c(=O)[nH]c(C4CCN(S(=O)(=O)c5ccccc5F)CC4)nc32)cc1 84.2%
O=c1[nH]c(C2CCN(S(=O)(=O)/C=C/c3ccccc3)CC2)nc2c1nnn2Cc1ccccc1 76.1%
O=c1[nH]c(C2CCN(S(=O)(=O)c3ccccc3F)CC2)nc2c1nnn2Cc1ccc(F)cc1 39%
COC(=O)CC(c1ccc(C#N)cc1)n1c(C)ccc1C (stereo not given) -0.14%
Cc1ccccc1COn1nnc2ccc(S(=O)(=O)N3CCOCC3)cc21 -1.48%
O=C(NC1CCCCC1)N1CCN(c2ncccn2)CC1 2.35%
COc1ccccc1-n1c(SCC(=O)Nc2ccc(Br)cc2)nc(O)cc1=O 0.85%
COC(=O)Nc1ccc(S(=O)(=O)N(CCO)CCO)cc1 -0.61%
Cc1cccc(NC(=O)c2ccc(COc3ccc(Cl)cc3Cl)o2)n1 -0.26%
O=c1[nH]c(C2CCCN(S(=O)(=O)c3ccccc3)C2)nc2c1nnn2Cc1ccc(OC(F)(F)F)cc1 (stereo not given) 1.75%
CC(C)[N+](C)(C)CC#CC(O)(c1ccccc1)c1ccccc1 -0.2%
N#Cc1ccc(CN2CCN(C(=O)CC(NC(=O)c3ccccc3)c3ccccc3)CC2)cc1 (stereo not given) 2.31%
